Consider 24 compounds from PubChem BioAssay (EPA / NIEHS).

Records with an inconclusive call do not appear. The source made the active and inactive calls. Rule for the calls: active = hit-call score of the fitted dose curve at least 0.9, where 1 is the maximum; inconclusive = response in the unintended direction; inactive = score below 0.9.

Sequence of human RAR-related Orphan Receptor gamma (RORg), RORC (gene 6097) (P51449 whole entry, looked up, the tested form may be a part): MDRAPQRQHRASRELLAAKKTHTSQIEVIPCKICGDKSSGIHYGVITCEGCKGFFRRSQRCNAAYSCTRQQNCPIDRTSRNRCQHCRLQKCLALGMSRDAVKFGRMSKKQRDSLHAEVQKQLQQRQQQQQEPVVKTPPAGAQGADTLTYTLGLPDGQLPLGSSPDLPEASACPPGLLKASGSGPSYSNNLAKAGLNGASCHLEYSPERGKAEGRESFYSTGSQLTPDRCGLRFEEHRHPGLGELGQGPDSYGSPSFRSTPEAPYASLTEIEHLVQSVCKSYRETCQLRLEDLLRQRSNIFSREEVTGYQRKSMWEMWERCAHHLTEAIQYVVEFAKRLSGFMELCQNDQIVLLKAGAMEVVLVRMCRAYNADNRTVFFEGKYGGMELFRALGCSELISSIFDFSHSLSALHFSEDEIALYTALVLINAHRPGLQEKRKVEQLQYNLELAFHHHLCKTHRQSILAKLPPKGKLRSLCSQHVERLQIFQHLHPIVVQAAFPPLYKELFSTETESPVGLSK
Sequence of human RAR-related Orphan Receptor beta (RORb), RORB (gene 6096) (Q92753 whole entry, looked up, the tested form may be a part): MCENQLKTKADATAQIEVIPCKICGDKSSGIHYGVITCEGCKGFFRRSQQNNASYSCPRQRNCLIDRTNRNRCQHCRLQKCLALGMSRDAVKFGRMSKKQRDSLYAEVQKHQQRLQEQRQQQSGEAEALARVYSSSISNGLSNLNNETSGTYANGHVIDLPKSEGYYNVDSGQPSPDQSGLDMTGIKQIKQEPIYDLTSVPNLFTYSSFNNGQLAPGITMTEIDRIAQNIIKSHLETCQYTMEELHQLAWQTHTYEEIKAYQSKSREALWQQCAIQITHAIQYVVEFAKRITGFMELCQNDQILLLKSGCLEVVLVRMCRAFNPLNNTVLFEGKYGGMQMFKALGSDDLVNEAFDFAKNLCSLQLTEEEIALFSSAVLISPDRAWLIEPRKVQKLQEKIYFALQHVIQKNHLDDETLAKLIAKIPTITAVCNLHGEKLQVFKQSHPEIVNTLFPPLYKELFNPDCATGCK

The first assay has as its target human RAR-related Orphan Receptor beta (RORb), RORB (gene 6096) (UniProt Q92753). Nature of the assay: ATG_RORb_TRANS: Attagene TRANS-FACTORIAL HepG2 Assay for human RAR-related Orphan Receptor beta (RORb) (AID 2283010). An outline of the steps: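 HepG2 cells transiently transfected with GAL4-UAS reporter units expressing chimeric NR-Gal4 protein; reporter mRNA measured 24 h after dosing by RT-PCR, 6-FAM labelling and capillary electrophoresis. Gain-of-signal fitted relative to DMSO baseline.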
With `CCCCCCCCCCOC(C)=O`, the compound was called inactive.

`O=C(Nc1cccc(C(F)(F)F)c1)c1cc(Br)cc(Br)c1O`: the compound was classed as inactive.

In the case of `CCCCCCCCCCc1ccccc1`, the result was inactive.

In the case of `FC(F)(F)C(=NOCC1OCCO1)c1ccc(Cl)cc1`, the compound was classed as inactive.

Consider `O=C1C=CC(=O)O1`, for which the call was inactive.

Turning to `O=C1c2ccccc2C(=O)C1c1nc2ccccc2c(Br)c1O`, the outcome was inactive.

With `O=c1[nH]nc(-c2ccc([N+](=O)[O-])o2)o1`, the call was inactive.

For the compound `Cc1cc(C)c(C(=O)O)c(C)c1`, the compound was called inactive.

As to `CC1(C)S[C@@H]2[C@H](NC(=O)COc3ccccc3)C(=O)N2[C@H]1C(=O)O`, the compound was called inactive.

On to `C=C1C2CCC(C2)C1(C)C` (centres undefined), for which the compound was classed as inactive.

In the case of `NCCCN1CCN(CCCN)CC1`, the compound was called inactive.

The target in another assay is human RAR-related Orphan Receptor gamma (RORg), RORC (gene 6097) (UniProt P51449). Nature of the assay: ATG_RORg_TRANS: Attagene TRANS-FACTORIAL HepG2 Assay for human RAR-related Orphan Receptor gamma (RORg) (AID 2283011). The method, boiled down:
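Transient MRTU transfection of HepG2 (TRANS format, exogenous NR-Gal4 chimera). 24 h dosing. Total RNA → oligo(dT) RT → PCR → 6-FAM labelling → HpaI cut → CE. Gain vs DMSO.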
In the case of `CCCCCCCCCCOC(C)=O`, the compound was called inactive.

As for `COC(=O)/C=C\C(=O)O`, the call was inactive.

Consider `O=C1OC(=O)c2cc(Oc3ccc4c(c3)C(=O)OC4=O)ccc21`, for which the result was inactive.

With `CCCCCCCCCCc1ccccc1`, the result was inactive.

Take `O=C1C=CC(=O)O1`: the call was inactive.

Turning to `O=C1c2ccccc2C(=O)C1c1nc2ccccc2c(Br)c1O`, the compound was called inactive.

As for `CC=CCO`, the compound was called inactive.

For `Cc1cc(C)c(C(=O)O)c(C)c1`, the outcome was inactive.

For `CCCCCCCC(C)=O`, the compound was called inactive.

As for `c1ccc(CCCc2ccncc2)cc1`, the result was inactive.

For `CC=C1CC2C=CC1C2` (centres undefined), the compound was called inactive.

In the case of `C=CC(=O)OCCC(=O)O`, the compound was classed as inactive.

Consider `CC(C)=CC1CC(C)CCO1` (centres undefined), for which the outcome was inactive.

Take `CCOCC(=O)O`: the outcome was inactive.

Turning to `CC(=O)NS(=O)(=O)c1ccc(N)cc1`, the compound was classed as inactive.

Turning to `CCCOCCOCCOCCO`, the call was inactive.

For the compound `CCCCCCCCCCCCCOP(=O)(O)O`, the compound was called inactive.

Turning to `O=S(=O)(O)c1ccccc1C=Cc1ccc(-c2ccc(C=Cc3ccccc3S(=O)(=O)O)cc2)cc1`, the result was inactive.
